Assay [1] can be described thus: P-glycoprotein substrates identified in KB-3-1 adenocarcinoma cell line, qHTS therapeutic library screen (AID 1346986). Note: nearly all actives have a fitted effect of over 60% in size.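 Note: potency is the fitted concentration of half-maximal effect; potency is for cytotoxicity meaning loss of cell viability.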 In short, it runs like this: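 In 1536-well format, 500 cells/well received pinned compound titrations and were incubated 72 h, 5% CO2. Viability was read by CellTiter-Glo; cytotoxic if AC50 < 10 uM and efficacy >50%.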
On the technique in general: Quantitative high-throughput screening tests each substance at several concentrations.

Assay [2] in a line: P-glycoprotein substrates identified in KB-8-5-11 adenocarcinoma cell line, qHTS therapeutic library screen (AID 1346987). Note: nearly all actives have a fitted effect of over 65% in size. The essentials: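 Luminescence from CellTiter-Glo, read 5 min after addition, quantified survival of KB-8-5-11 (P-gp-overexpressing) cells exposed to compounds for 72 h. AC50 was derived from concentration-response curves.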
Assay [3] is described as follows: Viability counterscreen for antagonist of constitutive androstane receptor (CAR) against the NCATS DSHEA and TCM libraries (AID 1794837).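 Note: compound exposure lasted 24 h before viability reading; 0% is about no effect.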 In short, it runs like this:
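Cells: HepG2 line carrying CYP2B6 reporter and hCAR, seeded and attached 5 h. Then pin-transferred test substances plus agonist CITCO at 48 uM final; 24 h incubation; fluorogenic viability reagent, 1 h.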
A general note: Counterscreens check selectivity or assay interference.

The nature of assay [4]: Viability counterscreen for agonist of constitutive androstane receptor (CAR) against the NCATS DSHEA and TCM libraries (AID 1794838).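 Note: HepG2 cells with CYP2B6 reporter and hCAR plus 0.75 µM PK11195 antagonist; 0% is about no effect.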 The essentials:
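Cell health was measured as CellTiter-Fluor signal in HepG2-CYP2B6-hCAR cells treated for 24 h with substances alongside the hCAR antagonist PK11195 (0.75 uM final).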

For assay [5], the target named is Nuclear receptor subfamily 1 group I member 3 (Homo sapiens) (UniProt Q14994). Description: Primary qHTS for agonist of constitutive androstane receptor (CAR) against the NCATS DSHEA and TCM libraries (AID 1794839).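 Note: HepG2 cells expressing human CAR with a CYP2B6 reporter plus PK11195 antagonist; luciferase reporter luminescence read with ONE-Glo; 0% is about no effect.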 In short, it runs like this:
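qHTS, agonist mode: HepG2-CYP2B6-hCAR, 2,500 cells/well, 5 h attach; cpds + PK11195 0.75 µM final; 24 h, 37 °C, 5% CO2. Readouts: CellTiter-Fluor (405/540 nm), then ONE-Glo luminescence.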

A short description of assay [6]: HepG2 viability counterscreen (readout 2: ATP content) against the NCATS DSHEA and TCM libraries (AID 1794840). Note: 0% is about no effect. The essentials: (§1)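 Same wells read twice: first fluorescence from cleaved GF-AFC substrate (25 uM final, 30 min, 37C) for live-cell protease, then CellTiter-Glo luminescence after 30 min at room temperature for ATP. HepG2 cells were exposed ~24 h to substances.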

The nature of assay [7]: HepG2 viability counterscreen (readout 1: protease activity) against the NCATS DSHEA and TCM libraries (AID 1794841).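 Note: cells exposed to compounds for about 24 h before the protease read; 0% is about no effect.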 In short, it runs like this:
as §1

In assay [8] the target is Cytochrome P450 2D6 (Homo sapiens) (UniProt P10635). Description: qHTS for inhibitors of CYP2D6 against the NCATS DSHEA and TCM libraries (AID 1919972). Note: % is set by controls: 0 for no effect and ±100 for the full control effect. In short, it runs like this:
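CYP2D6 enzyme with pro-luciferin substrate in manufacturer buffer (typically 100 mM KPO4), preincubated 15 min RT with substances (most at 19.5 nM upward); NADPH regeneration system (1x) started 30–45 min RT reaction; P450-Glo luminescence read after 30 min; quinidine as intraplate control.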

Assay [9] deals with Cytochrome P450 2C9 (Homo sapiens) (UniProt P11712). Kind of assay: qHTS for inhibitors of CYP2C9 against the NCATS DSHEA and TCM libraries (AID 1919973). Note: potency is the fitted concentration of half-maximal effect. The essentials: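 Concentration-response screening with isoform-matched pro-luciferin substrates. The CYP reaction was initiated by NADPH regenerating solution and ran 30-45 min in darkness at room temperature.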
Chain of Cytochrome P450 2C9 (Homo sapiens) (P11712 whole entry, looked up, canonical isoform): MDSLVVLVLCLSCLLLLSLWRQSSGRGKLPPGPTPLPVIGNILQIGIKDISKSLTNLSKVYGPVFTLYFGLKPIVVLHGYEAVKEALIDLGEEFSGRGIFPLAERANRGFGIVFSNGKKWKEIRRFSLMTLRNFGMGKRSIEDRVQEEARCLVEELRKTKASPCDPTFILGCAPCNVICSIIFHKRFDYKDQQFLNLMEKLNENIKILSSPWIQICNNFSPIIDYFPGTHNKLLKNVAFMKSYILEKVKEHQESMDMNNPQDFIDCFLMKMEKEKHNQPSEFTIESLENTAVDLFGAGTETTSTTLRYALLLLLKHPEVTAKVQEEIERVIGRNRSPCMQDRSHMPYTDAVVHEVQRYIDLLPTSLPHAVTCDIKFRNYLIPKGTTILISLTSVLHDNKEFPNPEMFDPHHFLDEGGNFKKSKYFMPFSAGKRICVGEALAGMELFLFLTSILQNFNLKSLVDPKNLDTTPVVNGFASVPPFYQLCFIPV
Assay [10] is described as follows: KB-3-1 P-gp reporter qHTS against the NCATS DSHEA and TCM libraries (AID 1919975). Note: 0% is about no effect. In short, it runs like this:
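KB-3-1 parental line, 1536-well qHTS: cells seeded, ~4 h attachment, pintool compound addition, ~72 h at 37C, then CellTiter-Glo, 30 min RT, luminescence. Concentration-response format.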

Assay [11] addresses Cytochrome P450 1A2 (Homo sapiens) (UniProt P05177). Description: qHTS for inhibitors of CYPIA2 against the NCATS DSHEA and TCM libraries (AID 1919976).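 Note: light from luciferin formed by CYP1A2 from a pro-luciferin substrate; % is set by controls: 0 for no effect and ±100 for the full control effect.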 In short, it runs like this: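 Enzyme and pro-luciferin substrate, or substrate alone as no-enzyme background, are pre-incubated with test samples for 15 min at room temperature. NADPH regeneration system (1x final) initiates a 30-45 min dark reaction; luciferase detection reagent follows before luminescence reading.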

Assay [12] can be described thus: qHTS Counterscreen for compound interference against the NCATS DSHEA and TCM libraries (AID 1919978).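 Note: compounds preincubated with 1 µM D-luciferin or buffer before detection reagent; % of control where 0% means no effect.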 Particulars: firefly luciferase detection reagent interference, luminescence. In short, it runs like this:
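Compounds, titrated from 19.5 nM to 39.8 uM final, were pinned onto 1 uM D-luciferin or plain 100 mM potassium phosphate. After 15 min at room temperature, luciferin detection reagent was added for 30 min before the luminescence read.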

Assay [13] can be described thus: Dual reporter qHTS for agonist of Pregnane X Receptor (hPXR) against the NCATS DSHEA and TCM libraries: Fluorescence readout (AID 1920058). Note: 0% is about no effect. In short, it runs like this:
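Cells were plated at 2000 per well and allowed to attach for 5 h. Test substances were pinned in and incubated roughly 24 h. CellTiter-Fluor was then added and fluorescence measured after 1 h.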

Assay [14] concerns the target Nuclear receptor subfamily 1 group I member 2 (Homo sapiens) (UniProt O75469). Kind of assay: Dual reporter qHTS for agonist of Pregnane X Receptor (hPXR) against the NCATS DSHEA and TCM libraries: Luminescence readout (AID 1920059). Note: 0% is about no effect. The essentials:
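hPXR-Luc HepG2 cells, 2000/well in 5% charcoal-stripped FBS medium, attached 5 h, then exposed 24 h at 37C to compounds. Viability by CellTiter-Fluor, then luciferase luminescence with ONE-Glo.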

Assay [15] has the same target. Description: Dual reporter qHTS for antagonist of Pregnane X Receptor (hPXR) against the NCATS DSHEA and TCM libraries: Luminescence Readout (AID 1920060).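 Note: HepG2 cells carrying hPXR luciferase reporter stimulated with rifampicin at 2 µM; 0% is about no effect.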 In short, it runs like this:
(§2)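 Antagonist mode: rifampicin 2 uM final co-added with compounds to hPXR-LucHepG2 cells for 24 h at 37C. Viability by CellTiter-Fluor, Ex/Em 405/540 nm, 1 h; reporter by ONE-Glo luminescence.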

The nature of assay [16]: Dual reporter qHTS for antagonist of Pregnane X Receptor (hPXR) against the NCATS DSHEA and TCM libraries: Fluorescence Readout (AID 1920061). Note: 0% is about no effect. In short, it runs like this: as §2
A short description of assay [17]: Primary qHTS for inhibitors of nuclear receptor binding SET domain protein 2 (NSD2) in an isogenic RCH-ACV NSD2 p.E1099K mutant (9B) (AID 1645876). Note: potency is the fitted concentration of half-maximal effect; nearly all actives have a fitted effect of over 70% in size.
Assay [18] can be described thus: Primary qHTS for inhibitors of nuclear receptor binding SET domain protein 2 (NSD2) in an RCH-ACV wild type WT cells (2C) (AID 1645877). Note: nearly all actives have a fitted effect of over 70% in size. Note: potency is the fitted concentration of half-maximal effect.
For assay [19], the system named is Zika virus NS2B-NS3 protease. Description: Primary screen GU AMC qHTS for Zika virus inhibitors (AID 1347154).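 Note: 0% = no-inhibitor control and -100% = no-enzyme control; nearly all actives have a fitted effect of over 70% in size.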 The essentials: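 Unlinked Zika NS2B hydrophilic domain–NS3 protease complex at 25 nM in 10 mM Tris-HCl pH 8.0, 0.01% Tween 20, with an AMC peptide substrate. Fluorescence change (340/450 nm) over 15 min at room temperature, normalized to controls, fitted to 4-parameter Hill.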

The nature of assay [20]: Primary qHTS for small molecule stabilizers of the endoplasmic reticulum resident proteome: Secreted ER Calcium Modulated Protein (SERCaMP) assay (AID 1508630). Note: % is set by controls: 0 for no effect and ±100 for the full control effect. In short, it runs like this: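 The SH-SY5Y reporter protocol was run at 3 concentrations up to 38.3 uM (primary) or 11 concentrations (follow-up): 16 h compound, 100 nM thapsigargin for 4 h, then extracellular luciferase luminescence.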

Assay [21] can be described thus: qHTS to identify inhibitors of the type 1 interferon - major histocompatibility complex class I in skeletal muscle: primary screen against the NCATS Mechanism Interrogation Plate v5.0 (MIPE) Libary (AID 1347411). Note: potency is the fitted concentration of half-maximal effect; nearly all actives have a fitted effect of over 65% in size. The essentials: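 Seed engineered human myoblasts (HLA-B HiBit) in medium without dexamethasone containing 4 ng/ml IFN-beta; after 1 hr add compound titrations (top 46 uM final). Incubate 24 hrs at 37 C, lyse 10 min with HiBiT reagent, read luminescence.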

Assay [22] addresses Glutathione peroxidase 1 (Homo sapiens) (UniProt P07203). Description: Primary qHTS Assay for Inhibitors of Recombinant Selenoprotein Glutathione Peroxidase 1 (GPX1) (AID 1845191). Note: % is set by controls: 0 for no effect and ±100 for the full control effect; nearly all actives have a fitted effect of over 65% in size. The essentials: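 GR-coupled readout: NADPH consumption tracked by fluorescence, ex 340/em 450 nm, at t=0 and after 15 min at RT. Final mix 10 nM GPX1, 1 mM GSH, 0.5 mM CHP, 0.5 mM NADPH, 100 nM GR, 0.01% BSA, following 30 min enzyme–compound preincubation.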

Assay [23] is described as follows: qHTS drug screen for cell cycle checkpoint inhibitors in PARPi-resistant BRCA-mutant ovarian cancer cell lines. (AID 1963452; calls by dose curve; note: potency is the fitted concentration of half-maximal effect). Particulars: PEO1/OlaR viability, CellTiter-Glo luminescence, 96 h; for Z-AUC: stronger effect = lower value. In short, it runs like this:
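PEO1, PEO4 and PEO1/OlaR ovarian cancer cells, 600 per well, exposed 96 h at 37C to a dilution series. Viability read by CellTiter-Glo luminescence, normalized to DMSO and empty wells; activity summarized as Z-AUC.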

Assay [24] can be described thus: qHTS assay to identify inhibitors of the type 1 interferon - major histocompatibility complex class I in skeletal muscle: Counter screen cell viability and HiBit confirmation (AID 1347412). Note: % is set by controls: 0 for no effect and ±100 for the full control effect; nearly all actives have a fitted effect of over 60% in size. Particulars: iHSKM muscle cells + IFN-b, HiBiT or CellTiter-Glo, 24 h; HiBiT; at 45.9 µM (top of the series). The essentials: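 Luminescence read-out: Nano-Glo HiBiT lytic signal from C-terminally HiBiT-tagged HLA-B in CRISPR-edited human myoblasts, plus CellTiter Glo ATP as viability counter screen. IFN-beta 4.0 ng/ml; 24 hrs treatment at 37 C, 5% CO2.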

Records with an inconclusive call do not appear. Active and inactive are the calls of the source. Unless noted, calls come from the whole dose curve; as a rule, active = well fitted curve in the direction sought with a large enough effect; inconclusive = small, poorly fitted or top-dose-only effect, or another doubt; inactive = no such curve, though single readings can be large; an effect the other way counts as inactive or inconclusive.

Experimental findings from PubChem BioAssay (NCATS) are described below.

Chain of Glutathione peroxidase 1 (Homo sapiens) (P07203 whole entry, looked up): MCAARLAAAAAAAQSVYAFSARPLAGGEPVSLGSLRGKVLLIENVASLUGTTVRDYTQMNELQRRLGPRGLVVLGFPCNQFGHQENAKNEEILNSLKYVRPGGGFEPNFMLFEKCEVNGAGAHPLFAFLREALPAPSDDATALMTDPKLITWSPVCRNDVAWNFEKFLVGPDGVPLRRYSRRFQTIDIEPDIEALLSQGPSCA
Chain of Nuclear receptor subfamily 1 group I member 2 (Homo sapiens) (O75469 whole entry, looked up): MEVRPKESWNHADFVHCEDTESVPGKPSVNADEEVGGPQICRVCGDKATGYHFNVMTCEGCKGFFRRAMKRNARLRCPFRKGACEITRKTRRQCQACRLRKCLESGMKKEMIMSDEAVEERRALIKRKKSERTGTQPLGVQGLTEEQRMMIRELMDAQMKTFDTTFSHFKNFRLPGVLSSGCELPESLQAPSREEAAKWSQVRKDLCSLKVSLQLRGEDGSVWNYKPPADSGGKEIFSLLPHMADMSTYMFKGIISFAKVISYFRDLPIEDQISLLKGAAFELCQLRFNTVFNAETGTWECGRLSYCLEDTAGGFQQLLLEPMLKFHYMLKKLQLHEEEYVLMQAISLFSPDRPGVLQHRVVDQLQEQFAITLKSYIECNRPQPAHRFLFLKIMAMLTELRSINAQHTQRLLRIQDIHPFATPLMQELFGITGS
Chain of Cytochrome P450 2D6 (Homo sapiens) (P10635 whole entry, looked up): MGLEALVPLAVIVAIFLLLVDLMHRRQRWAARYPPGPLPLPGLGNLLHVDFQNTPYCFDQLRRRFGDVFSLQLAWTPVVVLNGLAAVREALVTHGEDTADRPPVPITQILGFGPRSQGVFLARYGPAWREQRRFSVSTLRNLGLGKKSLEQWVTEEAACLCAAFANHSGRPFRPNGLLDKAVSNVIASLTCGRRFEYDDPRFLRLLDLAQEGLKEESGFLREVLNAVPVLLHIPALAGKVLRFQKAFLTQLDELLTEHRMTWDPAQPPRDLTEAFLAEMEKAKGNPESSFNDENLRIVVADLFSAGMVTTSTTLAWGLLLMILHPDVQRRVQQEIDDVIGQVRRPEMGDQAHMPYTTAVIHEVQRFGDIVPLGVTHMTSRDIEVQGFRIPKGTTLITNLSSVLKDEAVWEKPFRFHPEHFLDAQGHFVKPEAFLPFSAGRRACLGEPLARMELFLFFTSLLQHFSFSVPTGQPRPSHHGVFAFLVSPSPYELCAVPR
Chain of Cytochrome P450 1A2 (Homo sapiens) (P05177 whole entry, looked up): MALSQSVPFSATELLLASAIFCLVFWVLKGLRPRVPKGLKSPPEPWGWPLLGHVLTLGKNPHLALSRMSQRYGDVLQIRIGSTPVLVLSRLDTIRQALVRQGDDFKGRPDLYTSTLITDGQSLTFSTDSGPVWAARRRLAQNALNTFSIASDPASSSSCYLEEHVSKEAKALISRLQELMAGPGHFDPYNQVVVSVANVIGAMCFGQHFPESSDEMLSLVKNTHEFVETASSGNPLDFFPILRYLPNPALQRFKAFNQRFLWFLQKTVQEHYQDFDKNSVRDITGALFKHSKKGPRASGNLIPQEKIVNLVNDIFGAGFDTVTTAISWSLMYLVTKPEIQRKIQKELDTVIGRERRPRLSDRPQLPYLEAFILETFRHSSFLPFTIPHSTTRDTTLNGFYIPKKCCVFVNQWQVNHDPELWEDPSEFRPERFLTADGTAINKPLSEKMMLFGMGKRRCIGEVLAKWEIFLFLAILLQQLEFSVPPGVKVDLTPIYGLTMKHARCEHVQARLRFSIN
Chain of Nuclear receptor subfamily 1 group I member 3 (Homo sapiens) (Q14994 whole entry, looked up): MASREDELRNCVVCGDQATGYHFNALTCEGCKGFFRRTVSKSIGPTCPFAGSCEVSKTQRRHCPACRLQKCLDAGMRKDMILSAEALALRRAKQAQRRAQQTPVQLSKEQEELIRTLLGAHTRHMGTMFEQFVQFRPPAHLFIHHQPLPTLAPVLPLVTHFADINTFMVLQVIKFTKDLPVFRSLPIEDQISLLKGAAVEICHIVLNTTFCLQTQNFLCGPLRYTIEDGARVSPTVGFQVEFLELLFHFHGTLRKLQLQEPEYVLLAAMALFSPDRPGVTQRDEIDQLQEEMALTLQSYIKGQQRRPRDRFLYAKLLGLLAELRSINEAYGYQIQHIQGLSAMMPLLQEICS

Take `O=C(O[C@@H]1Cc2c(O)cc(O)cc2O[C@H]1c1cc(O)c(O)c(O)c1)c1cc(O)c(O)c(O)c1`: the Potency entry in assay [1] and in assay [2] was “inactive” each time. Moreover, the result in assay [3], in [4], in [5], in assay [6], in assay [7] and in [8] was inactive. For the same compound, the call in [10], in assay [11], in assay [13], in assay [14], in assay [15] and in [16] was inactive. In addition, the Potency in assay [9] was 12.6 µM (active). In addition, the max response in [12] is -4.04% (inactive).

On to `CC(C)(N)c1cc(C(=O)N[C@@H]2CCc3ccc(Oc4ccnc5c4CCC(=O)N5)cc3C2)cc(C(F)(F)F)c1`, for which the Potency in assay [1] was 18.4 µM (active); in [17] it was 11.6 µM (active); in assay [18], 14.6 µM (active).

Regarding `O=c1cc(N2CCNCC2)oc2c(-c3ccccc3)cccc12`, the Potency in assay [1] was 7.31 µM (active). Also, the Potency result in assay [19] and in [20] was “inactive” in each case.

Regarding `COCc1c(-c2ccc(NC(=O)Nc3cc(C(F)(F)F)ccc3F)c(F)c2)c2c(N)ncnn2c1CN1CCOCC1`, the Potency is 16.4 µM (active) in assay [1], 3.3 µM (active) in [21] and 3.47 µM (active) in assay [23]. The Potency entry in assay [22] was “inactive”. Moreover, the Z-AUC in assay [23] (measured here: PEO1 parental Z-AUC) was -1.33; in assay [23] (measured here: PEO4 Z-AUC), -1.61. Besides, the activity change, negative = inhibition in assay [24] was -92% (inactive).

For the compound `Nc1ncnc2c1ncn2[C@H]1O[C@H](CO)[C@@H](O)[C@@H]1O`, the Potency entry in [1] is “inactive”. Moreover, the Potency in [17] and in assay [18] was 39.8 µM (active) each time.

Take `O=C(/C=C/c1nc2ccccc2[nH]1)c1c(-c2ccccc2)c2cc(Cl)ccc2[nH]c1=O`: the Potency in [1] is 7.31 µM (active); in [17], 1.16 µM (active); in [18], 1.03 µM (active). Besides, the Potency result in [22] was “inactive”.

For `COc1ccc2c(c1O)OC(C)(C)c1c-2ccc2c1C(=O)N(c1ccc(C(=O)c3ccccc3)cc1)C2=O`, the Potency entry in assay [1] and in assay [22] was “inactive” throughout.

For `C[n+]1cc(NC(=O)c2cccc(C(=O)Nc3cc4ccccc4[n+](C)c3)n2)cc2ccccc21`, the Potency in assay [1] was 16.4 µM (active). The Potency result in [2], in [18] and in assay [22] was “inactive” in each case.
